Measured values reported in PubChem BioAssay (NCATS).
Inconclusive results are not listed. Calls of active or inactive are those of the source. The call rests on the fitted dose curve; in most records, active means well fitted cell-killing curve with a large enough effect; inconclusive means small, poorly fitted or top-dose-only effect, or effect the other way; inactive means flat fitted curve, though single readings scatter.

How the values were obtained:
Assay in all cases: Primary qHTS to identify gynecologic anti-cancer compounds using libraries of approved drugs and bioactive compounds (AID 1345084); further: nearly all actives have a fitted effect of over 55% in size
C33A = conditions: Gynecologic cancer cell panel viability, ATPlite luminescence, 48 h; series mostly up to 57.5 µM
How it was run: (§1)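 48 h compound exposure at 37 C, 5% CO2; five-point qHTS. ATPlite luminescence readout of cell ATP.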

CAOV3 = conditions: Gynecologic cancer cell panel viability, ATPlite luminescence, 48 h; series mostly up to 57.5 µM
How it was run: as §1

CASKI = conditions: Gynecologic cancer cell panel viability, ATPlite luminescence, 48 h; series mostly up to 57.5 µM
How it was run: as §1

Es-2 = conditions: Gynecologic cancer cell panel viability, ATPlite luminescence, 48 h; series mostly up to 57.5 µM
How it was run: as §1

HeLa = conditions: Gynecologic cancer cell panel viability, ATPlite luminescence, 48 h; series mostly up to 57.5 µM
How it was run: as §1

Hek293T = conditions: Gynecologic cancer cell panel viability, ATPlite luminescence, 48 h, control line for the selectivity index; series mostly up to 57.5 µM
How it was run: as §1

JEG-3 = conditions: Gynecologic cancer cell panel viability, ATPlite luminescence, 48 h; series mostly up to 57.5 µM
How it was run: as §1

OV90 = conditions: Gynecologic cancer cell panel viability, ATPlite luminescence, 48 h; series mostly up to 57.5 µM
How it was run: as §1

PA-1 = conditions: Gynecologic cancer cell panel viability, ATPlite luminescence, 48 h; series mostly up to 57.5 µM
How it was run: as §1

SKOV3 = conditions: Gynecologic cancer cell panel viability, ATPlite luminescence, 48 h; series mostly up to 57.5 µM
How it was run: as §1

Tov-21-G = conditions: Gynecologic cancer cell panel viability, ATPlite luminescence, 48 h; series mostly up to 57.5 µM
How it was run: as §1

Tov112D = conditions: Gynecologic cancer cell panel viability, ATPlite luminescence, 48 h; series mostly up to 57.5 µM
How it was run: as §1
On the % scale 0 is the no-effect control and ±100 the full control effect.

COc1ccc(C2Oc3c(OC)cc(CCCO)cc3C2COC2OC(CO)C(O)C(O)C2O)cc1OC (stereo not given)
inactive: Potency (C33A) | Potency (CAOV3) | Potency (CASKI) | Potency (Es-2) | Potency (HeLa) | Potency (Hek293T) | Potency (JEG-3) | Potency (OV90) | Potency (PA-1) | Potency (SKOV3) | Potency (Tov-21-G) | Potency (Tov112D)

CCCCCCOC(=O)/N=C(\N)c1ccc(NCc2nc3cc(C(=O)N(CCC(=O)OCC)c4ccccn4)ccc3n2C)cc1
inactive: Potency (C33A) | Potency (CAOV3) | Potency (CASKI) | Potency (Es-2) | Potency (HeLa) | Potency (Hek293T) | Potency (JEG-3) | Potency (OV90) | Potency (PA-1) | Potency (SKOV3) | Potency (Tov-21-G) | Potency (Tov112D)

Cc1ccc(C)c(NS(=O)(=O)c2cc(C(=O)Nc3ccccc3-c3ccccc3)ccc2C)c1
inactive: Potency (C33A) | Potency (CAOV3) | Potency (CASKI) | Potency (Es-2) | Potency (HeLa) | Potency (Hek293T) | Potency (JEG-3) | Potency (OV90) | Potency (PA-1) | Potency (SKOV3) | Potency (Tov-21-G) | Potency (Tov112D)

C=C1C(=O)OC2C3=C(C)C(=O)CC3C(C)CC(O)C12 (stereo not given)
inactive: Potency (C33A) | Potency (CAOV3) | Potency (CASKI) | Potency (Es-2) | Potency (HeLa) | Potency (Hek293T) | Potency (JEG-3) | Potency (OV90) | Potency (PA-1) | Potency (SKOV3) | Potency (Tov-21-G) | Potency (Tov112D)

COc1ccc(CN2CCN(CCCSc3cc(C(C)(C)C)c(O)c(C(C)(C)C)c3)CC2)c(OC)c1OC
inactive: activity change, negative = cytotoxicity (C33A) 1.62% [at 11.6 µM] | activity change, negative = cytotoxicity (CAOV3) 11% [at 11.6 µM] | activity change, negative = cytotoxicity (CASKI) -0.531% [at 11.6 µM] | activity change, negative = cytotoxicity (Es-2) 12.2% [at 11.6 µM] | activity change, negative = cytotoxicity (HeLa) 8.85% [at 11.6 µM] | activity change, negative = cytotoxicity (Hek293T) -2.05% [at 11.6 µM] | activity change, negative = cytotoxicity (JEG-3) 1.83% [at 11.6 µM] | activity change, negative = cytotoxicity (OV90) 3.61% [at 11.6 µM] | activity change, negative = cytotoxicity (PA-1) 1.3% [at 11.6 µM] | activity change, negative = cytotoxicity (SKOV3) 17.3% [at 11.6 µM] | activity change, negative = cytotoxicity (Tov-21-G) 7.27% [at 11.6 µM] | activity change, negative = cytotoxicity (Tov112D) 2.48% [at 11.6 µM]

O=C(NCCCc1ccccc1)C1CCC(CNS(=O)(=O)c2cccc3nsnc23)CC1 (stereo not given)
inactive: Potency (C33A) | Potency (CAOV3) | Potency (CASKI) | Potency (Es-2) | Potency (HeLa) | Potency (Hek293T) | Potency (JEG-3) | Potency (OV90) | Potency (PA-1) | Potency (SKOV3) | Potency (Tov-21-G) | Potency (Tov112D)

O=C(O)c1cc(N(Cc2ccc(C3CCCCC3)cc2)C(=O)c2ccc(Oc3ccccc3)cc2)ccc1O
inactive: Potency (C33A) | Potency (CAOV3) | Potency (CASKI) | Potency (Es-2) | Potency (HeLa) | Potency (Hek293T) | Potency (JEG-3) | Potency (OV90) | Potency (PA-1) | Potency (SKOV3) | Potency (Tov-21-G) | Potency (Tov112D)

O=C1COc2nccc(-c3ccccc3F)c2CN1Cc1cc(C(F)(F)F)cc(C(F)(F)F)c1
inactive: Potency (C33A) | Potency (CAOV3) | Potency (CASKI) | Potency (Es-2) | Potency (HeLa) | Potency (Hek293T) | Potency (JEG-3) | Potency (OV90) | Potency (PA-1) | Potency (SKOV3) | Potency (Tov-21-G) | Potency (Tov112D)

COC(=O)c1ccc2c(c1)nc(NC(=O)c1ccccc1)n2CCCc1ccccc1
inactive: Potency (C33A) | Potency (CAOV3) | Potency (CASKI) | Potency (Es-2) | Potency (HeLa) | Potency (Hek293T) | Potency (JEG-3) | Potency (OV90) | Potency (PA-1) | Potency (SKOV3) | Potency (Tov-21-G) | Potency (Tov112D)

CC1(C)CC[C@]23CO[C@@]4(CCC5[C@@]6(C)CC[C@H](O[C@@H]7OC[C@H](O[C@@H]8O[C@H](CO)[C@@H](O)[C@H](O)[C@H]8O[C@@H]8OC[C@@H](O)[C@H](O)[C@H]8O)[C@H](O)[C@H]7O)[C@@](C)(CO)C6CC[C@@]5(C)[C@]4(C)CC2=O)[C@@H]3C1 (stereo not given in full)
inactive: activity change, negative = cytotoxicity (C33A) -27.4% [at 11.6 µM] | activity change, negative = cytotoxicity (CAOV3) 7.02% [at 11.6 µM] | activity change, negative = cytotoxicity (CASKI) -3.31% [at 11.6 µM] | activity change, negative = cytotoxicity (Es-2) 9.11% [at 11.6 µM] | activity change, negative = cytotoxicity (HeLa) 16.9% [at 11.6 µM] | activity change, negative = cytotoxicity (Hek293T) 5.05% [at 11.6 µM] | activity change, negative = cytotoxicity (JEG-3) -8.75% [at 11.6 µM] | activity change, negative = cytotoxicity (OV90) -4.17% [at 11.6 µM] | activity change, negative = cytotoxicity (PA-1) 10.3% [at 11.6 µM] | activity change, negative = cytotoxicity (SKOV3) -7.83% [at 11.6 µM] | activity change, negative = cytotoxicity (Tov-21-G) -3.45% [at 11.6 µM] | activity change, negative = cytotoxicity (Tov112D) 1.26% [at 11.6 µM]

Cc1cnn(-c2ccccc2)c1NC(=O)COCc1ccccc1
inactive: Potency (C33A) | Potency (CAOV3) | Potency (CASKI) | Potency (Es-2) | Potency (HeLa) | Potency (Hek293T) | Potency (JEG-3) | Potency (OV90) | Potency (PA-1) | Potency (SKOV3) | Potency (Tov-21-G) | Potency (Tov112D)

Cc1cc(C)c(S(=O)(=O)n2cc(C)cc2C)c(C)c1
inactive: Potency (C33A) | Potency (CAOV3) | Potency (CASKI) | Potency (Es-2) | Potency (HeLa) | Potency (Hek293T) | Potency (JEG-3) | Potency (OV90) | Potency (PA-1) | Potency (SKOV3) | Potency (Tov-21-G) | Potency (Tov112D)

C/C=C(\C)C(=O)O[C@H]1C[C@](C)(O)[C@H]2CC=C(C)[C@H]2[C@@H]2OC(=O)[C@H](C)[C@H]21
inactive: Potency (C33A) | Potency (CAOV3) | Potency (CASKI) | Potency (Es-2) | Potency (HeLa) | Potency (Hek293T) | Potency (JEG-3) | Potency (OV90) | Potency (PA-1) | Potency (SKOV3) | Potency (Tov-21-G) | Potency (Tov112D)

Cc1cc2c(N3CCCC3)nc(N3CCCC3)nc2n1C
inactive: Potency (C33A) | Potency (CAOV3) | Potency (CASKI) | Potency (Es-2) | Potency (HeLa) | Potency (Hek293T) | Potency (JEG-3) | Potency (OV90) | Potency (PA-1) | Potency (SKOV3) | Potency (Tov-21-G) | Potency (Tov112D)

CC1(C=O)CCCC2(C)C1CCC13CC(CO)C(CCC12)C3 (stereo not given)
inactive: Potency (C33A) | Potency (CAOV3) | Potency (CASKI) | Potency (Es-2) | Potency (HeLa) | Potency (Hek293T) | Potency (JEG-3) | Potency (OV90) | Potency (PA-1) | Potency (SKOV3) | Potency (Tov-21-G) | Potency (Tov112D)
